Each structure is given as a SMILES string. Several values for one entry are separate records, joined by “and”; a condition that tells them apart may be missing. Equal entries are not always repeated. About 79,000 compounds went through this panel and 15% of them were active in at least one assay; those are over-represented in the sample as a whole. The source holds several records for some structures; these can differ, active in one and inactive in another. Activity calls are given as the source filed them. Rule as the data show it: active = growth inhibition above about 70%; inactive = the rest.

A short description of the first experiment: NCI Yeast Anticancer Drug Screen. Data for the cln2 rad14 strain (AID 165).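 Also: 0% = growth equal to vehicle treated cultures.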 Particulars: S. cerevisiae cln2 rad14 strain, at 50.0 µM, stronger effect = higher value. A digest of the protocol: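 Compounds are applied to the cln2 rad14 yeast strain, and growth is then compared with that of vehicle-treated cultures to give inhibition.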
For the molecule `CC(=O)OC1OC(CI)C(OC(C)=O)C(OC(C)=O)C1OC(C)=O` (stereo unspecified), the growth inhibition is 17.1% (inactive) and 5.75% (inactive).

Turning to `Cc1cc(NS(=O)(=O)c2ccc(N=Nc3cc(N=Nc4ccc(S(=O)(=O)Nc5cc(C)nc(C)n5)cc4)c4c(NC(=O)C(Cl)Cl)cccc4c3OC(=O)C(Cl)Cl)cc2)nc(C)n1` (tested in a mixture with another compound), the growth inhibition was -3.85% (inactive) and 41.8% (inactive).

For `O=[N+]([O-])c1ccc(N/N=C/CC(O)(C(F)(F)F)C(F)(F)F)c([N+](=O)[O-])c1`, the growth inhibition is 88% (active).

Consider `CCCc1cc(=O)oc2c3c(c4c(c12)OC(C)(C)CC4)O[C@@H](C)[C@H](C)[C@H]3O`, for which the growth inhibition is 10.9% (inactive) and 88.7% (active).

In the case of `O=Cc1cc(Br)ccc1O`, the growth inhibition was 48.2% (inactive) and 69% (inactive).

As to `Nc1ncnc2c1ncn2CCCl`, the growth inhibition was -6.85% (inactive).

Consider `CN(C)CCCN=c1c2ccccc2n(O)c2cccc([N+](=O)[O-])c12`, for which the growth inhibition was 22.4% (inactive).

As to `CCOc1ccc2ccccc2c1C(Cc1ccc(Cl)cc1)NCCO` (stereo unspecified), the growth inhibition is 98.6% (active).

As to `CCCCCCCCCCCC(=O)CN1CCOCC1`, the growth inhibition is 97.8% (active).

Consider `CCC(C)(C)c1cc(O)c(C(C)(C)CC)cc1O`, for which the growth inhibition is -15.2% (inactive) and 84.8% (active).

As to `Nc1ccccc1Oc1ccc(Cl)cc1Cl`, the growth inhibition was 92.3% (active).

On to `NNC(=O)c1ccc(NC(=O)CSc2nc3ccccc3s2)cc1`, for which the growth inhibition is 31.2% (inactive).

With `CC(C)(c1ccc(O)cc1)c1ccc(O)cc1`, the growth inhibition is 50.4% (inactive) and 71.2% (active).

On to `CCN(CC)c1ccc(/C=C/c2ccnc3ccccc23)cc1`, for which the growth inhibition was 98.6% (active) and 97.5% (active).

As for `Oc1ccc(/C=N/NC(=S)NN2CCOCC2)nc1`, the growth inhibition was 80.8% (active).

Regarding `COc1ccc(-c2c(C#N)c(-c3ccc(C)cc3)n(NS(=O)(=O)c3ccccc3)c(=O)c2C#N)cc1`, the growth inhibition was 66% (inactive).

As for `C1=C(c2ccccc2)N(CCc2ccccc2)C(c2ccccc2)=CN1Cc1ccccc1`, the growth inhibition is 98.5% (active).

On to `COC(=O)c1nnn(-c2ccc(S(N)(=O)=O)cc2)c1N`, for which the growth inhibition is 18.7% (inactive).

Turning to `O=C1C(CN2CCOCC2)CCCC1CN1CCOCC1` (stereo unspecified), the growth inhibition is 19.1% (inactive) and -27.2% (inactive).

`c1ccc(-c2nc3ccccc3[nH]2)cc1`: the growth inhibition was -50.4% (inactive) and -4.4% (inactive).

With `COC(=O)[C@]1(C)CCC[C@]2(C)c3ccc(C(C)C)cc3CC[C@@H]12`, the growth inhibition was -19.3% (inactive) and 99% (active).

As to `CCOC(=O)c1ccc(NCc2ccc3ccccc3n2)cc1`, the growth inhibition was 19.1% (inactive).

For the molecule `CCCCCCCCCCCCCCCC(=O)NCC[N+](C)(C)C`, the growth inhibition is 99.2% (active).

Take `OC(c1nc2ccccc2[nH]1)C(O)C(O)C(O)c1nc2ccccc2[nH]1` (stereo unspecified): the growth inhibition is 2.25% (inactive) and -6.8% (inactive).

Take `O=[N+]([O-])c1ccc(N/N=C(/C=N/Nc2ccc([N+](=O)[O-])cc2)C(O)C(O)C(O)CO)cc1` (stereo unspecified): the growth inhibition is 98% (active) and 97.8% (active).

Take `c1ccc2c(c1)CNc1ccccc1-2`: the growth inhibition was 7.4% (inactive).

The next experiment in a line: NCI Yeast Anticancer Drug Screen. Data for the bub3 strain (AID 167). Particulars: S. cerevisiae bub3 mutant strain, at 5.0 µM (retest, dose inferred, filed as 0.5), stronger effect = higher value. A digest of the protocol:
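Growth of a checkpoint-deficient yeast mutant is measured after compound exposure. Values represent inhibition relative to vehicle.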
For `COc1ccc2[nH]c3c(C)c4ccncc4c(C)c3c2c1`, the growth inhibition was 30% (inactive).

Regarding `CC(=O)OC1OC(CI)C(OC(C)=O)C(OC(C)=O)C1OC(C)=O` (stereo unspecified), the growth inhibition is -5% (inactive).

With `Oc1cc2c(cc1C(c1ccc3c(c1)OCO3)N1CCN(C(c3ccc4c(c3)OCO4)c3cc4c(cc3O)OCO4)CC1)OCO2` (stereo unspecified), the growth inhibition is 2% (inactive).

For `O=Cc1cc(Br)ccc1O`, the growth inhibition is 6% (inactive) and -4% (inactive).

For `Cc1n(-c2ccccc2)c2c([n+]1Cc1ccc([N+](=O)[O-])cc1)C(=O)c1ccccc1C2=O`, the growth inhibition is -6% (inactive).

`Nc1ncnc2c1ncn2CCCl`: the growth inhibition was -2% (inactive).

For `CCOc1ccc2ccccc2c1C(Cc1ccc(Cl)cc1)NCCO` (stereo unspecified), the growth inhibition is -2% (inactive).

Take `COc1ccc(Oc2ccccc2N)cc1`: the growth inhibition is 6% (inactive).

On to `O=C1C(Cl)=C(Cl)C(Cl)(Cl)C(Cl)=C1Cl`, for which the growth inhibition was 22% (inactive) and 19% (inactive).

Turning to `CCCCCCCCCCCC(=O)CN1CCOCC1`, the growth inhibition was 87% (active).

Regarding `CC[C@](O)(CC(=O)O[C@H]1C(=O)O[C@@H]2C[C@H]3C(C)=CC(=O)[C@@H](O)[C@]3(C)[C@H]3[C@@]4(O)OC[C@]32[C@@H]1[C@@H](C)[C@H]4O)C(C)C`, the growth inhibition was 51% (inactive).

In the case of `O=C1Nc2ccccc2C1(O)C/C(=N/O)c1ccc2ccccc2c1` (stereo unspecified), the growth inhibition was 47% (inactive).

As for `NNC(=O)c1ccc(NC(=O)CSc2nc3ccccc3s2)cc1`, the growth inhibition was 52% (inactive).

On to `C[C@H]1CC[C@H]([C@@H](C)[C@H]2[C@@H](O)C[C@H]3[C@@H]4CC[C@H]5C[C@@H](O)CC[C@]5(C)[C@H]4CC[C@]23C)NC1`, for which the growth inhibition is 24% (inactive) and 0% (inactive).

For `O=C1/C(=C/c2ccc(Cl)cc2)CNC/C1=C\c1ccc(Cl)cc1`, the growth inhibition is 90% (active) and 46% (inactive).

On to `CCN(CC)c1ccc(/C=C/c2ccnc3ccccc23)cc1`, for which the growth inhibition was 28% (inactive) and -4% (inactive).

As for `c1ccc(-c2[nH]c3ccccc3c2-c2ccccn2)cc1`, the growth inhibition is 0% (inactive).

For the molecule `Nc1cc2c(cc1Cl)[nH]c(=O)c1cc(Cl)ccc12`, the growth inhibition was 39% (inactive).

`C1=C(c2ccccc2)N(CCc2ccccc2)C(c2ccccc2)=CN1Cc1ccccc1`: the growth inhibition was 9% (inactive).

With `c1ccc(-c2nc3ccccc3[nH]2)cc1`, the growth inhibition was 0% (inactive).

Consider `O=Cc1cc([N+](=O)[O-])cc(CCl)c1O`, for which the growth inhibition was -71% (inactive).

As to `COC(=O)[C@]1(C)CCC[C@]2(C)c3ccc(C(C)C)cc3CC[C@@H]12`, the growth inhibition is 1% (inactive).

Consider `CCOC(=O)c1ccc(NCc2ccc3ccccc3n2)cc1`, for which the growth inhibition was 11% (inactive).

For `CCCCCCCCCCCCCCCC(=O)NCC[N+](C)(C)C`, the growth inhibition is 58% (inactive).

For the molecule `c1ccc2c(c1)CNc1ccccc1-2`, the growth inhibition is 47% (inactive).

The record behind these values is PubChem BioAssay (NCI).
